28 compounds from PubChem BioAssay AID504834 (National Center for Advancing Translational Sciences (NCATS), 2011) can be followed below.

Where “and” joins values, the source holds several entries; their conditions need not be identical. Equal values may be shown once. Screen size: about 320,000 compounds; about 22,000 (6.9%) were called active. Not shown: some 27% with an inconclusive outcome. The call rests on the fitted dose curve; in most records, active means well fitted inhibition curve with a large enough effect; inconclusive means small, poorly fitted or top-dose-only effect, or another doubt; inactive means no such curve, though single readings can be large or run the other way. The sample as a whole holds a higher share of actives than the screen did. A structure can be active in one record and inactive in another.
On the % scale 0 is the no-effect control and ±100 the full control effect; potency means the concentration at half of the fitted maximal effect.

This test in a line: Primary qHTS for delayed death inhibitors of the malarial parasite plastid, 96 hour incubation. As to conditions: P. falciparum luciferase reporter growth; series mostly up to 28.7 µM; activity change, negative = inhibition: at the top concentration. Put shortly: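 96 h incubation, 37 C, 5% CO2, of luciferase-reporter P. falciparum-infected RBCs (2% hematocrit, 0.05% parasitemia final) with test compounds; endpoint luminescence.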
Consider `CC(OC(=O)c1cc2ccccc2o1)C(=O)Nc1ccc(N2CCOCC2)cc1` (stereo not drawn), for which the “activity change, negative = inhibition” value was 17.2% (inactive).
Take `O=S(=O)(Nc1cccc(-c2ccc(N3CCOCC3)nn2)c1)c1ccc(Cl)c(Cl)c1`: the “activity change, negative = inhibition” value is -1.51% (inactive).
With `CCCOc1ccc(NC(=O)C2CCCNC2=O)cc1` (stereo not drawn), the “activity change, negative = inhibition” value is -1.44% (inactive).
With `O=C(CN(C(=O)c1csnn1)c1ccc(Br)cc1)NC1CCCC1`, the “activity change, negative = inhibition” value is 22.8% (inactive).
On the same count and under the same terms, the same measure for `Cc1ccc(CN(CC(=O)NC2CCCCC2)C(=O)c2csnn2)cc1`: 5.12% (inactive).
Still for that read-out and setting: for `Cc1cc(NC(=O)CCC(=O)N(CC(=O)NCC2CCCO2)c2ccccc2)no1` (stereo not drawn) the value was 4.72% (inactive); for `O=C(CN1CCC(O)(c2cccc(C(F)(F)F)c2)CC1)NCCc1ccccc1`, 39% (inactive); for `Cc1ccc2nc(-c3ccncc3)cc(C(=O)Nc3ccc4c(c3)OCCO4)c2c1`, 27.1% (inactive).
As for `COc1cccc(OCc2cc(/C=N/NC(=O)c3nc(Cl)c(Cl)c(N)c3Cl)ccc2OC)c1`, the Potency is 13.1 µM (active).
In the case of `CCc1ccc(NC(=O)Cn2ncn3c(cc4ccccc43)c2=O)cc1`, the Potency is 1.47 µM (active).
With `CN(C)C(=O)Cn1c(=O)n(S(=O)(=O)c2ccccc2)c2ccccc21`, the “activity change, negative = inhibition” value is 0% (inactive).
Same read-out and setting: for `Cc1ccc(OCC(=O)N/N=C/c2ccncc2)cc1` the value was 0% (inactive).
With `C=C(C)COc1ccc(-c2n[nH]c(C)c2-c2ccccc2OC)c(O)c1`, the Potency was 11.7 µM (active).
Turning to `COc1ccc(C(=O)NC2=NCCS2)c(OC)c1`, the “activity change, negative = inhibition” value is -2.34% (inactive).
In the case of `COc1ccccc1C(=O)COC(=O)CNS(=O)(=O)c1ccc(NC(C)=O)cc1`, the “activity change, negative = inhibition” value was 0.583% (inactive).
Still for that read-out and setting: for `Cc1ccc(N2C(=O)C3C4C=CC(CC4)C3C2=O)cc1Br` (stereo not drawn) the value was 39.1% (inactive).
Take `CCCOc1ccc(C(=O)CCC(=O)OC(C)C(=O)Nc2ccc(NC(C)=O)cc2)cc1` (stereo not drawn): the “activity change, negative = inhibition” value was 19.8% (inactive).
The same measure, in the same setting: the same measure for `CC(=O)c1ccc(N2CCN(C(=O)c3ccc(Cl)c(S(=O)(=O)NC4CC4)c3)CC2)c(F)c1`: -12.3% (inactive); for `CC(C)OC(=O)c1ccc(COc2ccc3ccc(=O)oc3c2)o1`: 18.6% (inactive).
Take `CN(C)N1C(N)=C(C#N)C(c2ccc(Br)cc2)C2=C1CCCC2=O` (stereo not drawn): the Potency is 2.94 µM (active).
For the compound `CCCCn1c(SCc2ncc(-c3ccccc3)o2)nc2cc(S(N)(=O)=O)ccc21`, the Potency was 14.7 µM (active).
Regarding `Cc1ccc(/C=N/NC(=O)CNC(=O)COc2ccccc2)o1`, the “activity change, negative = inhibition” value is -20.5% (inactive).
With `CCCCCCOC(=O)NCC(O)c1ccccc1` (stereo not drawn), the “activity change, negative = inhibition” value is 3.79% (inactive).
Same read-out and setting: the same measure for `CCCCC(=O)NNC(=S)NC(=O)C(c1ccccc1)c1ccccc1`: -13.3% (inactive).
As for `CCCC[N+]1(C)C2CC(OC(=O)C(CO)c3ccccc3)CC1C1OC12` (stereo not drawn), the Potency result is “inactive and 1.2 µM (active)”.
Turning to `COC(=O)CNC(=O)c1cc(-c2ccncc2)nc2ccccc12`, the “activity change, negative = inhibition” value is 0% (inactive).
On to `CC(=O)Nc1ccc(N2C(=O)C3C4C=CC(CC4)C3C2=O)cc1` (stereo not drawn), for which the “activity change, negative = inhibition” value was 16.1% (inactive).
On the same count and under the same terms, the same measure for `CCC(C)(C)NC(=O)C(c1ccc(OC)cc1)N(C(=O)CCC(=O)Nc1cc(C)on1)c1ccc(OC)cc1OC` (stereo not drawn): 26.5% (inactive).
